Inconclusive results are not listed. A call without a number means that no potency is given here. Activity calls are given as the source filed them. The call rests on the fitted dose curve; in most records, active means well fitted curve in the direction sought with a large enough effect; inconclusive means small, poorly fitted or top-dose-only effect, or another doubt; inactive means no such curve, though single readings can be large; an effect the other way counts as inactive or inconclusive.
Target: Aldehyde dehydrogenase, mitochondrial (Homo sapiens) (UniProt P05091)
Experiment: qHTS for Inhibitors of the Aldehyde Dehydrogenase Family (ALDH2) Primary screen (AID 2061308); further: nearly all actives have a fitted effect of over 55% in size
Conditions: ALDH2 enzyme inhibition qHTS, 1536-well; series mostly up to 56 µM
Potency means the concentration at half of the fitted maximal effect.

Row | Structure (SMILES) | Potency
1 | CC1(C)CC2CC(C)(CN2S(=O)(=O)c2ccc(C(=O)Nc3cccc(S(=O)(=O)N4CCOCC4)c3)cc2)C1 (centres undefined) | inactive
2 | COc1cccc(CNc2ccc(S(=O)(=O)Nc3ccc(C4CCNCC4)cc3)cc2)c1O | inactive
3 | O=C(O)CSc1cc(NS(=O)(=O)c2ccc(Br)cc2)c2ccccc2c1O | 7.08 µM (active)
4 | CC(C)(C)OC(=O)N1CCN(c2ccc(NCc3ccc4c(-c5ccc(F)cc5)cc(=O)oc4c3)cc2)CC1 | inactive
5 | CC(=O)Nc1ccc(OC2=NS(=O)(=O)c3ccccc32)cc1 | inactive
6 | CC1CC(O)CC(C)(C)C1(O)CCO (centres undefined) | inactive
7 | O=C(O)c1ccccc1OC1=NS(=O)(=O)c2ccccc21 | inactive
8 | COc1cc([C@@H](O[C@@H]2O[C@H](CO)[C@@H](O)[C@H](O)[C@H]2O)[C@@H]2CO[C@H](c3ccc(O)c(OC)c3)[C@H]2CO)ccc1O | inactive
9 | C[C@H](N)C(=O)Nc1cccc(-c2nn3c(=O)cc(N4CCNCC4)nc3s2)c1 | inactive
10 | COc1ccc(C2Nc3ccccc3C(=O)N2Cc2ccccc2)cc1COc1ccc(Cl)cc1 (centres undefined) | inactive
11 | NC1CCN(c2nc(-c3ccc(Br)cc3)cs2)CC1 | inactive
12 | O=C(O)c1cccc(S(=O)(=O)Nc2nccs2)c1 | inactive
13 | COc1ccc(CCCN2CCC(COC(c3ccccc3)c3ccccc3)CC2)cc1 | inactive
14 | O=C(Nc1ccc(Cl)c(Cl)c1)Nc1ccc(-c2ccncc2)s1 | inactive
15 | COc1ccc(C2Nc3ccccc3C(=O)N2Cc2ccccc2)cc1COc1cccc(C(F)(F)F)c1 (centres undefined) | inactive
16 | S=C(Nc1cc(Cl)ccn1)N1CCN(c2cccc(Cl)c2Cl)CC1 | inactive
17 | O=C(/C=C/c1ccc2c(c1)OCO2)Nc1cccc([S+](=O)([O-])Nc2ccccc2F)c1 | inactive
18 | O=C(Nc1ccc2ccccc2c1)Nc1nnc(Br)s1 | inactive
19 | CN(C)c1ccc(/C=C/C(=O)Nc2cccc([S+](=O)([O-])Nc3ccccc3F)c2)cc1 | inactive
20 | Cc1c(Cl)cccc1NS(=O)(=O)c1cc2c(cc1Cl)CCC(=O)N2 | inactive

Row | Structure (SMILES) | Potency
21 | Nc1ccc2c(c1)S(=O)(=O)NC2=O | inactive
22 | COc1ccc(C(=O)N(Cc2ccccc2)Cc2ccc(OC)c(COc3ccc(NC(C)=O)cc3)c2)c(O)c1 | inactive
23 | N[C@@H](CO)C(=O)Nc1ccc(Cl)cc1C(=O)c1ccc[nH]1 | inactive
24 | Cc1cc(N[S+](=O)([O-])c2ccc(NC(=O)Cc3ccc4nccnc4c3)cc2)no1 | inactive
25 | Cc1cnc(-c2ccccc2C(F)F)nc1NCc1ccc(-n2ccnn2)cc1 | inactive
26 | Cc1ccc(OCCn2c(CCNC(=O)c3cccs3)nc3ccccc32)cc1 | inactive
27 | COc1cc(/C=C/C(=O)OC[C@H]2O[C@H](O[C@]3(CO)O[C@H](CO)[C@@H](O)[C@@H]3O)[C@H](O)[C@@H](O)[C@@H]2O)cc(OC)c1O | inactive
28 | N#Cc1nc(Nc2cccc(F)c2)nc(NC2CCCC2)n1 | inactive
29 | c1ccc(CN(Cc2ccccc2)Cc2nnc(-c3cc4ccccc4[nH]3)s2)cc1 | inactive
30 | Cc1ccc(OCCn2c(CCNC(=O)c3cccnc3)nc3ccccc32)cc1 | inactive
31 | O=C([C@H](Cc1ccc(O[S+](=O)([O-])c2cccc3cccnc23)cc1)N[S+](=O)([O-])c1ccccn1)N1CCN(c2ccccc2)CC1 | inactive
32 | CCCc1nnc(-c2cnn(C)c2N)n1CCCn1ccnc1 | inactive
33 | Cc1nnc(-c2cnn(C)c2N)n1CCc1ccccc1 | inactive
34 | O=C(CCCc1ccc2cccnc2n1)NCc1cc(-c2ccc(F)c(C(F)(F)F)c2)no1 | inactive
35 | O=C(Nc1cccc([S+](=O)([O-])Nc2ccccc2F)c1)c1ccccc1 | inactive
36 | CC(C)c1ccccc1-c1nc(NCC2CCN(c3cccnc3)CC2)c2ccccc2n1 | inactive
37 | FC(F)(F)c1ccc(-c2nc(-c3nnc4n3CCCCC4)c(C(F)(F)F)o2)cc1 | inactive
38 | N=c1c2c(ncn1-c1ccccc1)Oc1ccc3ccccc3c1C2c1ccc2c(c1)OCCO2 (centres undefined) | inactive
39 | COc1ccc(C2Nc3ccccc3C(=O)N2Cc2ccc(C(C)(C)C)cc2)cc1COc1ccc(NC(C)=O)cc1 (centres undefined) | inactive
40 | O=C1NS(=O)(=O)c2cc(Br)ccc21 | inactive

Target: Retinal dehydrogenase 2 (Homo sapiens) (UniProt O94788)
Experiment: qHTS for Inhibitors of the Aldehyde Dehydrogenase Family (ALDH1A2) Confirmation screens (AID 2061314); further: nearly all actives have a fitted effect of over 65% in size
Conditions: ALDH1A2 enzyme inhibition qHTS confirmation; series mostly up to 45.9 µM

Row | Structure (SMILES) | Potency
41 | CC1(C)CC2CC(C)(CN2S(=O)(=O)c2ccc(C(=O)Nc3cccc(S(=O)(=O)N4CCOCC4)c3)cc2)C1 (centres undefined) | 8.96 µM (active)
42 | O=C(O)CSc1cc(NS(=O)(=O)c2ccc(Br)cc2)c2ccccc2c1O | 0.4 µM (active)
43 | CC(=O)Nc1ccc(OC2=NS(=O)(=O)c3ccccc32)cc1 | inactive
44 | CC1CC(O)CC(C)(C)C1(O)CCO (centres undefined) | inactive
45 | O=C(O)c1ccccc1OC1=NS(=O)(=O)c2ccccc21 | inactive
46 | COc1cc([C@@H](O[C@@H]2O[C@H](CO)[C@@H](O)[C@H](O)[C@H]2O)[C@@H]2CO[C@H](c3ccc(O)c(OC)c3)[C@H]2CO)ccc1O | inactive
47 | NC1CCN(c2nc(-c3ccc(Br)cc3)cs2)CC1 | inactive
48 | O=C(O)c1cccc(S(=O)(=O)Nc2nccs2)c1 | inactive
49 | COc1ccc(CCCN2CCC(COC(c3ccccc3)c3ccccc3)CC2)cc1 | inactive
50 | O=C(Nc1ccc(Cl)c(Cl)c1)Nc1ccc(-c2ccncc2)s1 | inactive
51 | COc1ccc(C2Nc3ccccc3C(=O)N2Cc2ccccc2)cc1COc1cccc(C(F)(F)F)c1 (centres undefined) | 20.1 µM (active)
52 | S=C(Nc1cc(Cl)ccn1)N1CCN(c2cccc(Cl)c2Cl)CC1 | 25.2 µM (active)
53 | O=C(/C=C/c1ccc2c(c1)OCO2)Nc1cccc([S+](=O)([O-])Nc2ccccc2F)c1 | inactive
54 | Cc1c(Cl)cccc1NS(=O)(=O)c1cc2c(cc1Cl)CCC(=O)N2 | 12.7 µM (active)
55 | Nc1ccc2c(c1)S(=O)(=O)NC2=O | inactive
56 | Cc1ccc(OCCn2c(CCNC(=O)c3cccs3)nc3ccccc32)cc1 | 31.8 µM (active)
57 | COc1cc(/C=C/C(=O)OC[C@H]2O[C@H](O[C@]3(CO)O[C@H](CO)[C@@H](O)[C@@H]3O)[C@H](O)[C@@H](O)[C@@H]2O)cc(OC)c1O | inactive
58 | Cc1ccc(OCCn2c(CCNC(=O)c3cccnc3)nc3ccccc32)cc1 | inactive
59 | CCCc1nnc(-c2cnn(C)c2N)n1CCCn1ccnc1 | inactive
60 | Cc1nnc(-c2cnn(C)c2N)n1CCc1ccccc1 | inactive
61 | O=C(CCCc1ccc2cccnc2n1)NCc1cc(-c2ccc(F)c(C(F)(F)F)c2)no1 | inactive
62 | O=C(Nc1cccc([S+](=O)([O-])Nc2ccccc2F)c1)c1ccccc1 | inactive
63 | N=c1c2c(ncn1-c1ccccc1)Oc1ccc3ccccc3c1C2c1ccc2c(c1)OCCO2 (centres undefined) | inactive
64 | O=C1NS(=O)(=O)c2cc(Br)ccc21 | inactive
